A number with no mark means an inactive call.
System: MCF10A
Experiment: perturbation Mahalanobis distance of morphological profile vs DMSO controls (Mahalanobis distance (SD units)); higher = stronger morphological change, active = 7 or more
Conditions: 72 h
Description: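 MCF10A cells were seeded onto drugs dispensed acoustically into 384-well plates, using one dose per drug chosen from its human peak plasma concentration, and incubated for 72 h at 37 °C. Cells were stained for DNA, tubulin and mitochondria and imaged; 78 CellProfiler features were extracted, plate-normalised and compared with DMSO wells.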

[1] = screen batch: Batch1_Mahalanobis_Distance
[2] = screen batch: Batch2_Mahalanobis_Distance

Compound	perturbation Mahalanobis distance [1]	perturbation Mahalanobis distance [2]
Cc1nnc(C(C)C)n1C1C[C@H]2CC[C@@H](C1)N2CC[C@H](NC(=O)C1CCC(F)(F)CC1)c1ccccc1 (stereo partly drawn) [Maraviroc] (11.35 µM)	2.84	2.67
C[C@]12C=CC(=O)C=C1CC[C@@H]1[C@@H]2[C@@H](O)C[C@@]2(C)[C@H]1CC[C@]2(O)C(=O)CO [Prednisolone] (13.9 µM)	4.8	3.8
CCC(=O)NCC[C@@H]1CCc2ccc3c(c21)CCO3 [Ramelteon] (0.13 µM)	2.83	2.59
O=C1[C@H](CC[C@H](O)c2ccc(F)cc2)[C@@H](c2ccc(O)cc2)N1c1ccc(F)cc1 [Ezetimibe] (0.87 µM)	3.59	2.59
CC(=O)NO [Acetohydroxamic Acid] (523.5 µM)	4.11	4.24
Cc1c(OCC(F)(F)F)ccnc1CS(=O)c1nc2ccccc2[nH]1 (stereo not drawn) [Lansoprazole] (23 µM)	4.87	8.49 (active)
NNC(=O)c1ccncc1 [Isoniazid] (73.5 µM)	6.37	2.59
CN(C)CC[C@@H](c1ccc(Cl)cc1)c1ccccn1 [Dexchlorpheniramine] (0.15 µM)	2.03	2.67
c1ccc([C@H]2CN3CCSC3=N2)cc1 [Levamisole] (11.7 µM)	2.32	2.52
CNCCCC12CCC(c3ccccc31)c1ccccc12 [Maprotiline] (10.8 µM)	3.39	6.41
O=C1CN(/N=C/c2ccc(-c3ccc([N+](=O)[O-])cc3)o2)C(=O)N1 [Dantrolene] (23.9 µM)	2.62	3.85
CCn1cc(C(=O)O)c(=O)c2cc(F)c(N3CCNCC3)nc21 [Enoxacin] (62.4 µM)	7.28 (active)	4.85
O=C(O)[C@H]1OC(Oc2ccc([C@@H]3[C@@H](CC[C@@H](O)c4ccc(F)cc4)C(=O)N3c3ccc(F)cc3)cc2)[C@H](O)[C@@H](O)[C@@H]1O (stereo partly drawn) [Ezetimibe Glucuronide] (47 µM)	2.38	2.09
COCCCC/C(=N\OCCN)c1ccc(C(F)(F)F)cc1 [Fluvoxamine] (3.9 µM)	2.43	2.47

Reference: the supplement of paper PMC6853941
